# Source: PMC5540273 (PLoS ONE, 2017)
# Values joined by “and” are separate entries in the source; they are usually repeats but may differ in a detail not shown here. Equal values may be shown once. Read-outs that look alike come from different tables or passages of the source.
# Columns and labels:
# KIT-autoinhibited = details: concentration: 1 μM, replicates: in singlicate; n = 1
# KIT = details: concentration: 1 μM, replicates: in singlicate, n = 1
# LATS1 = details: concentration: 1 μM, replicates: in singlicate, n = 1
# LATS2 = details: concentration: 1 μM, replicates: in singlicate, n = 1
# LCK = details: concentration: 1 μM, replicates: in singlicate; n = 1
# LIMK1 = details: concentration: 1 μM, replicates: in singlicate, n = 1
# LIMK2 = details: concentration: 1 μM, replicates: in singlicate; n = 1
# LKB1 = test system: T1, LKB1; details: concentration: 1 μM, replicates: in singlicate, n = 1
# T1 construct: gene STK11
# LOK = test system: T2, LOK; details: concentration: 1 μM, replicates: in singlicate, n = 1
# T2 construct: gene STK10
# LRRK2 = details: concentration: 1 μM, replicates: in singlicate; n = 1
# LTK = details: concentration: 1 μM, replicates: in singlicate, n = 1
# LYN = details: concentration: 1 μM, replicates: in singlicate; n = 1
# LZK = test system: T3, LZK; details: concentration: 1 μM, replicates: in singlicate, n = 1
# T3 construct: gene MAP3K13
# MAK = details: concentration: 1 μM, replicates: in singlicate, n = 1
# MAP3K15 = details: concentration: 1 μM, replicates: in singlicate; n = 1
# MAP3K1 = details: concentration: 1 μM, replicates: in singlicate, n = 1
# MAP3K2 = details: concentration: 1 μM, replicates: in singlicate, n = 1
# MAP3K3 = details: concentration: 1 μM, replicates: in singlicate; n = 1
# MAP3K4 = details: concentration: 1 μM, replicates: in singlicate, n = 1
# MAP4K2 = details: concentration: 1 μM, replicates: in singlicate; n = 1
# 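Also: KINOMEscan kinase panel screen.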
smiles,measurement,setting,value
Cc1cccc(-c2nc(-c3ccc(S(C)(=O)=O)cc3)sc2-c2ccncc2)c1,%Inh,KIT-autoinhibited,7%
same,%Inh,KIT,18%
same,%Inh,LATS1,36%
same,%Inh,LATS2,50%
same,%Inh,LCK,23%
same,%Inh,LIMK1,0%
same,%Inh,LIMK2,1%
same,%Inh,LKB1,0%
same,%Inh,LOK,0%
same,%Inh,LRRK2,2%
same,%Inh,LTK,0%
same,%Inh,LYN,14%
same,%Inh,LZK,8%
same,%Inh,MAK,17%
same,%Inh,MAP3K15,9%
same,%Inh,MAP3K1,12%
same,%Inh,MAP3K2,10%
same,%Inh,MAP3K3,9%
same,%Inh,MAP3K4,0%
same,%Inh,MAP4K2,0%
CCn1cnc2c(N)ncnc21 [GW345098],%Inh,KIT-autoinhibited,7%
same,%Inh,KIT,20%
same,%Inh,LATS1,0%
same,%Inh,LATS2,21%
same,%Inh,LCK,5%
same,%Inh,LIMK1,26%
same,%Inh,LIMK2,27%
same,%Inh,LKB1,26%
same,%Inh,LOK,25%
same,%Inh,LRRK2,0%
same,%Inh,LTK,16%
same,%Inh,LYN,0%
same,%Inh,LZK,3%
same,%Inh,MAK,0%
same,%Inh,MAP3K15,6%
same,%Inh,MAP3K1,18%
same,%Inh,MAP3K2,9%
same,%Inh,MAP3K3,20%
same,%Inh,MAP3K4,11%
same,%Inh,MAP4K2,19%
Fc1ccc(-c2ncn(CCCN3CCOCC3)c2-c2ccccn2)cc1 [SB-211742],%Inh,KIT-autoinhibited,0%
same,%Inh,KIT,0%
same,%Inh,LATS1,10%
same,%Inh,LATS2,0%
same,%Inh,LCK,28%
same,%Inh,LIMK1,0%
same,%Inh,LIMK2,0%
same,%Inh,LKB1,33%
same,%Inh,LOK,8%
same,%Inh,LRRK2,0%
same,%Inh,LTK,11%
same,%Inh,LYN,0%
same,%Inh,LZK,0%
same,%Inh,MAK,0%
same,%Inh,MAP3K15,0%
same,%Inh,MAP3K1,0%
same,%Inh,MAP3K2,0%
same,%Inh,MAP3K3,0%
same,%Inh,MAP3K4,18%
same,%Inh,MAP4K2,0%
CC(C)(CN)c1nc(-c2ccc(Cl)c(O)c2)c(-c2ccncc2)[nH]1.O=C(O)C(F)(F)F [SB-477794],%Inh,KIT-autoinhibited,0%
same,%Inh,KIT; 1 µM,66% and 58%
same,%Inh,LATS1; 1 µM,7% and 39%
same,%Inh,LATS2; 1 µM,86% and 89%
same,%Inh,LCK,99.2%
same,%Inh,LIMK1; 1 µM,0% and 2%
same,%Inh,LIMK2,0%
same,%Inh,LKB1; 1 µM,0% and 31%
same,%Inh,LOK; 1 µM,99.1% and 98.2%
same,%Inh,LRRK2,0%
same,%Inh,LTK; 1 µM,18% and 30%
same,%Inh,LYN,91.1%
same,%Inh,LZK; 1 µM,49% and 47%
same,%Inh,MAK; 1 µM,41% and 0%
same,%Inh,MAP3K15,0%
same,%Inh,MAP3K1; 1 µM,22% and 7%
same,%Inh,MAP3K2; 1 µM,43% and 35%
same,%Inh,MAP3K3,0%
same,%Inh,MAP3K4; 1 µM,0% and 13%
same,%Inh,MAP4K2,0%
CC(C)(C)n1cnc2c(N)ncnc21 [SKF-97359],%Inh,KIT-autoinhibited,30%
same,%Inh,KIT,0%
same,%Inh,LATS1,24%
same,%Inh,LATS2,0%
same,%Inh,LCK,0%
same,%Inh,LIMK1,0%
same,%Inh,LIMK2,0%
same,%Inh,LKB1,56%
same,%Inh,LOK,0%
same,%Inh,LRRK2,0%
same,%Inh,LTK,0%
same,%Inh,LYN,0%
same,%Inh,LZK,15%
same,%Inh,MAK,0%
same,%Inh,MAP3K15,0%
same,%Inh,MAP3K1,0%
same,%Inh,MAP3K2,0%
same,%Inh,MAP3K3,0%
same,%Inh,MAP3K4,0%
same,%Inh,MAP4K2,0%
Cn1cc(-c2ccc3c(c2)CCN3C(=O)Cc2ccccc2Cl)c2c(N)ncnc21 [GSK2608885],%Inh,KIT-autoinhibited,4%
same,%Inh,KIT,99.9%
same,%Inh,LATS1,15%
same,%Inh,LATS2,25%
same,%Inh,LCK,99.5%
same,%Inh,LIMK1,32%
same,%Inh,LIMK2,6%
same,%Inh,LKB1,17%
same,%Inh,LOK,99.8%
same,%Inh,LRRK2,0%
same,%Inh,LTK,55%
same,%Inh,LYN,99.2%
same,%Inh,LZK,0%
same,%Inh,MAK,16%
same,%Inh,MAP3K15,0%
same,%Inh,MAP3K1,7%
same,%Inh,MAP3K2,91.1%
same,%Inh,MAP3K3,82%
same,%Inh,MAP3K4,86%
same,%Inh,MAP4K2,10%
O=C(Nc1cccc(-c2nn3ncccc3c2-c2ccnc(Nc3cccc(C(F)(F)F)c3)n2)c1)c1c(F)cccc1F [GSK299495],%Inh,KIT-autoinhibited,0%
same,%Inh,KIT,98.7%
same,%Inh,LATS1,13%
same,%Inh,LATS2,6%
same,%Inh,LCK,98.2%
same,%Inh,LIMK1,9%
same,%Inh,LIMK2,0%
same,%Inh,LKB1,0%
same,%Inh,LOK,96.6%
same,%Inh,LRRK2,0%
same,%Inh,LTK,3%
same,%Inh,LYN,87%
same,%Inh,LZK,12%
same,%Inh,MAK,0%
same,%Inh,MAP3K15,0%
same,%Inh,MAP3K1,15%
same,%Inh,MAP3K2,24%
same,%Inh,MAP3K3,0%
same,%Inh,MAP3K4,33%
same,%Inh,MAP4K2,0%
CSc1ccc(-c2cc3ncnc(SCC(=O)O)c3s2)cc1,%Inh,KIT-autoinhibited,0%
same,%Inh,KIT,51%
same,%Inh,LATS1,7%
same,%Inh,LATS2,4%
same,%Inh,LCK,0%
same,%Inh,LIMK1,0%
same,%Inh,LIMK2,0%
same,%Inh,LKB1,0%
same,%Inh,LOK,19%
same,%Inh,LRRK2,0%
same,%Inh,LTK,17%
same,%Inh,LYN,0%
same,%Inh,LZK,0%
same,%Inh,MAK,29%
same,%Inh,MAP3K15,0%
same,%Inh,MAP3K1,0%
same,%Inh,MAP3K2,0%
same,%Inh,MAP3K3,0%
same,%Inh,MAP3K4,10%
same,%Inh,MAP4K2,0%
COc1ccc(Nc2ncc(C#N)c(Nc3ccccc3C(N)=O)n2)cc1N1CCN(C)CC1.Cl [GSK1558669],%Inh,KIT-autoinhibited,96.1%
same,%Inh,KIT,99.9%
same,%Inh,LATS1,78%
same,%Inh,LATS2,98.9%
same,%Inh,LCK,100%
same,%Inh,LIMK1,85%
same,%Inh,LIMK2,93.4%
same,%Inh,LKB1,58%
same,%Inh,LOK,99%
same,%Inh,LRRK2,98.8%
same,%Inh,LTK,89%
same,%Inh,LYN,93.9%
same,%Inh,LZK,97.5%
same,%Inh,MAK,66%
same,%Inh,MAP3K15,73%
same,%Inh,MAP3K1,38%
same,%Inh,MAP3K2,99.2%
same,%Inh,MAP3K3,99.8%
same,%Inh,MAP3K4,99.9%
same,%Inh,MAP4K2,98.8%
NS(=O)(=O)c1cccc(-c2ccc3ncc(N4CCOCC4)nc3c2)c1 [GSK1535721],%Inh,KIT-autoinhibited,15%
same,%Inh,KIT,14%
same,%Inh,LATS1,0%
same,%Inh,LATS2,9%
same,%Inh,LCK,0%
same,%Inh,LIMK1,0%
same,%Inh,LIMK2,15%
same,%Inh,LKB1,3%
same,%Inh,LOK,0%
same,%Inh,LRRK2,0%
same,%Inh,LTK,8%
same,%Inh,LYN,0%
same,%Inh,LZK,23%
same,%Inh,MAK,8%
same,%Inh,MAP3K15,0%
same,%Inh,MAP3K1,0%
same,%Inh,MAP3K2,0%
same,%Inh,MAP3K3,0%
same,%Inh,MAP3K4,0%
same,%Inh,MAP4K2,4%
COc1ccc(CNC(=O)NC2CCN(c3ccnc(Nc4ccc(OC)cc4)n3)C2)cc1 (stereo not drawn) [GSK1379727],%Inh,KIT-autoinhibited,0%
same,%Inh,KIT,16%
same,%Inh,LATS1,6%
same,%Inh,LATS2,0%
same,%Inh,LCK,8%
same,%Inh,LIMK1,0%
same,%Inh,LIMK2,0%
same,%Inh,LKB1,15%
same,%Inh,LOK,0%
same,%Inh,LRRK2,0%
same,%Inh,LTK,0%
same,%Inh,LYN,0%
same,%Inh,LZK,0%
same,%Inh,MAK,7%
same,%Inh,MAP3K15,0%
same,%Inh,MAP3K1,0%
same,%Inh,MAP3K2,0%
same,%Inh,MAP3K3,0%
same,%Inh,MAP3K4,10%
same,%Inh,MAP4K2,0%
[2H]C([2H])(c1cccc(C(F)(F)F)c1C)n1ccn2c(=O)nc(N3CCOCC3)cc12 [GSK2336394],%Inh,KIT-autoinhibited,0%
same,%Inh,KIT,14%
same,%Inh,LATS1,11%
same,%Inh,LATS2,0%
same,%Inh,LCK,25%
same,%Inh,LIMK1,15%
same,%Inh,LIMK2,0%
same,%Inh,LKB1,0%
same,%Inh,LOK,0%
same,%Inh,LRRK2,0%
same,%Inh,LTK,19%
same,%Inh,LYN,0%
same,%Inh,LZK,0%
same,%Inh,MAK,17%
same,%Inh,MAP3K15,0%
same,%Inh,MAP3K1,0%
same,%Inh,MAP3K2,5%
same,%Inh,MAP3K3,0%
same,%Inh,MAP3K4,25%
same,%Inh,MAP4K2,0%
Cc1c(Cn2c(C)nn3c(=O)cc(N4CCOC(C)C4)nc23)cccc1C(F)(F)F (stereo not drawn) [GSK2344444],%Inh,KIT-autoinhibited,4%
same,%Inh,KIT,1%
same,%Inh,LATS1,0%
same,%Inh,LATS2,0%
same,%Inh,LCK,20%
same,%Inh,LIMK1,0%
same,%Inh,LIMK2,11%
same,%Inh,LKB1,0%
same,%Inh,LOK,0%
same,%Inh,LRRK2,25%
same,%Inh,LTK,0%
same,%Inh,LYN,0%
same,%Inh,LZK,0%
same,%Inh,MAK,15%
same,%Inh,MAP3K15,10%
same,%Inh,MAP3K1,16%
same,%Inh,MAP3K2,9%
same,%Inh,MAP3K3,0%
same,%Inh,MAP3K4,0%
same,%Inh,MAP4K2,0%
NCC(NC(=O)c1cc(-c2cn[nH]c2)c(-c2ccnc3[nH]ccc23)s1)c1ccccc1.O=C(O)C(F)(F)F.O=C(O)C(F)(F)F (stereo not drawn) [GSK1325775],%Inh,KIT-autoinhibited,0%
same,%Inh,KIT,26%
same,%Inh,LATS1,59%
same,%Inh,LATS2,91.1%
same,%Inh,LCK,4%
same,%Inh,LIMK1,0%
same,%Inh,LIMK2,28%
same,%Inh,LKB1,57%
same,%Inh,LOK,0%
same,%Inh,LRRK2,3%
same,%Inh,LTK,0%
same,%Inh,LYN,0%
same,%Inh,LZK,0%
same,%Inh,MAK,16%
same,%Inh,MAP3K15,21%
same,%Inh,MAP3K1,12%
same,%Inh,MAP3K2,8%
same,%Inh,MAP3K3,0%
same,%Inh,MAP3K4,20%
same,%Inh,MAP4K2,84%
Cc1cccc(Cn2ccn3c(=O)cc(N4CCOCC4)nc23)c1 [GSK2297542],%Inh,KIT-autoinhibited,1%
same,%Inh,KIT,38%
same,%Inh,LATS1,28%
same,%Inh,LATS2,10%
same,%Inh,LCK,26%
same,%Inh,LIMK1,2%
same,%Inh,LIMK2,10%
same,%Inh,LKB1,21%
same,%Inh,LOK,0%
same,%Inh,LRRK2,0%
same,%Inh,LTK,0%
same,%Inh,LYN,0%
same,%Inh,LZK,0%
same,%Inh,MAK,32%
same,%Inh,MAP3K15,0%
same,%Inh,MAP3K1,8%
same,%Inh,MAP3K2,8%
same,%Inh,MAP3K3,0%
same,%Inh,MAP3K4,0%
same,%Inh,MAP4K2,0%
